Tau ThT inhib – qHTS for Inhibitors of Tau Fibril Formation, Thioflavin T Binding | Microtubule-associated protein tau (Homo sapiens), P10636 | recombinant tau K18 P301L, heparin-induced fibrillization, ThT fluorescence | Potency, µM (doses to about 57.4 µM), for the others: at the top dose activity, negative = inhibition, usual class: inhibitors | 2.1% of 270,000 active | AID 1460, 2008; also: potency is read from the fitted curve at half-maximal effect; nearly all actives have a fitted effect of over 55% in size
Target sequence (P10636 561-689 P618L limits assumed): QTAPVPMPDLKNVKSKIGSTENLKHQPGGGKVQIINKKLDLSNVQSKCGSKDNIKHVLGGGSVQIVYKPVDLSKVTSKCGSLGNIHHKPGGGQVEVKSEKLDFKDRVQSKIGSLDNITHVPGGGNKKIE
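In this qHTS, human K18 P301L tau is incubated with compound and heparin for 6 hr at 37 C, and Thioflavin T fluorescence then reports fibril load.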
Tau FP inhib – qHTS for Inhibitors of Tau Fibril Formation, Fluorescence Polarization; Microtubule-associated protein tau (Homo sapiens), P10636; K18 P301L tau heparin fibrillization, Alexa594 FP, 6 h; Potency, µM (titrated, usually from 57.7 µM), without a hit: at the highest dose activity, negative = inhibition, most hits filed as inhibitors; 0.39% of 280,000 active; AID 1468, 2008; also: potency is read from the fitted curve at half-maximal effect; nearly all actives have a fitted effect of over 55% in size
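Read-out: fluorescence polarization of Alexa 594-labeled tau (0.24 uM), 555 nm excitation, 632 nm emission. Mixtures held 15 uM unlabeled K18 P301L, compound and 20 uM heparin, pH 7 acetate buffer, incubated 6 hr at 37 C.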
Sfp PPTase inh – qHTS Assay for Inhibitors of Bacillus subtilis Sfp phosphopantetheinyl transferase (PPTase). AID 1490, 2009. Biochemical Sfp PPTase activity, qHTS. 4'-phosphopantetheinyl transferase ffp (Bacillus subtilis), Q9F4F7. 3.5% of 310,000 active. Potency, µM, without a hit: largest response in the series, negative = inhibition, most hits filed as inhibitors;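 also: the enzyme is Sfp with the accession as filed and its product quenches rhodamine fluorescence; potency is read from the fitted curve at half-maximal effect; 0% = enzyme reaction without inhibitor and -100% = no enzyme wells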
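After 15 min at room temperature with compound, 15 nM Sfp received 5 uM rhodamine-CoA plus 12.5 uM BHQ-2-ybbR (50 mM Hepes pH 7.6, 10 mM MgCl2). Rate came from the fluorescence difference over 30 min, ex 525/em 598 nm.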
Tau fluor counter – Counterscreen qHTS for Inhibitors of Tau Fibril Formation, Fluorescence Polarization. tau K18 P301L (four-repeat tau fragment) Alexa594 fluorescence, heparin fibrillization. Potency, µM (top dose mostly 57.7 µM), for inactives: top-dose activity change, negative = decrease. 0.93% of 280,000 active. AID 1463, 2008; also: potency is read from the fitted curve at half-maximal effect; nearly all actives have a fitted effect of over 55% in size
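Human K18 P301L tau (15 uM unlabeled plus 0.24 uM Alexa 594-labeled, final) in 100 mM sodium acetate pH 7 was mixed with compound and 20 uM heparin and incubated 6 hr at 37 C.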
Coupling enz – qHTS Assay for Inhibitors of Fructose-1,6-bisphosphate Aldolase from Giardia Lamblia: Coupling assay counterscreen; coupling enzyme system counterscreen, AmpLite Red fluorescence; 0.67% of 290,000 active; activity change, negative = inhibition, % at 58.2 µM, hits read low; in the data active = activity change below about -30%
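Coupling enzymes only (glyceraldehyde-3-phosphate) + compound, at 57.5 uM final, 10 min RT; add substrate/coupling/AmpLite Red mix, 20 min RT; fluorescence ex 525/em 598 nm. Actives flag coupling-system interference.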
G9a inh – qHTS Assay for Inhibitors of Histone Lysine Methyltransferase G9a | Histone-lysine N-methyltransferase EHMT2 (Homo sapiens), Q96KQ7 | G9a H3K9 monomethylation, AlphaScreen, 2 h | Potency, µM (titrated, usually from 102 µM), for the others: top-dose activity, negative = inhibition, hits mostly inhibitors | 8.8% of 350,000 active | AID 504332, 2011; also: potency is read from the fitted curve at half-maximal effect; nearly all actives have a fitted effect of over 75% in size
Target sequence (Q96KQ7 913-1193 limits assumed): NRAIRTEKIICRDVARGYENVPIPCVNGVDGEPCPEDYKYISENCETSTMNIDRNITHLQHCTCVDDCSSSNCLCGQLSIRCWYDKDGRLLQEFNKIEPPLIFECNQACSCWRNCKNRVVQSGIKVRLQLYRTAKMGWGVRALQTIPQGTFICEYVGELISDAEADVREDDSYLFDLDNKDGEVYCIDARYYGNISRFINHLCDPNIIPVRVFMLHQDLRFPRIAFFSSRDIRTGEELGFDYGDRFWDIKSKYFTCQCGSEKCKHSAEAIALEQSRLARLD
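Step 1: enzyme (final 20 nM) with compound, 15 min RT. Step 2: substrate peptide 500 nM and SAM 20 uM, 2 h RT. Step 3: anti-H3K9me1 antibody and AlphaScreen beads, 10 min, then plate read.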
* hit, by the source's call; ? = inconclusive; . = not tested or not shown; [ ] = dose if it differs, or a comment. Sampled rows, rich in hits. Any-hit rate of the full collection: about 11%. Unless noted, calls follow the shape of the dose curve; as a rule, active = well fitted curve in the direction sought with a large enough effect; inconclusive = small, poorly fitted or top-dose-only effect, or another doubt; inactive = no such curve, though single readings can be large; an effect the other way counts as inactive or inconclusive. Unless noted, % is scaled to controls: 0 for no effect and ±100 for the full control effect.

SMILES	Tau ThT inhib	Tau FP inhib	Sfp PPTase inh	Tau fluor counter	Coupling enz	G9a inh
CCCCNC(=O)C1CCN(Cc2ccc(OCc3ccccc3)cc2)CC1	-5%	0%	6%	-2%	-3	11µM*
Cc1ccc2nc(NC(=O)CN3C(=O)NC4(CCCCC4)C3=O)sc2c1	.	.	.	.	.	-1%[2.33 µM]
CCOc1cccc(-c2csc(C3COc4ccccc4O3)n2)c1 (centres undefined)	-13%	-12%	5%	-9%	0	14%[59 µM]
CC(C)OC(=S)N/C(=N\S(=O)(=O)c1ccccc1)c1ccccc1	2%	0%	14µM*	2%	0	11µM*
CC1=C(C(=O)N2CCOCC2)C(c2ccc(Cl)cc2)NC(=S)N1 (centres undefined)	-5%	0%	-7%	-9%	3	71µM*
NC(=S)NNC(=S)Nc1ccccc1	-10%	-12%	10µM*	-2%	-1	10µM*
Cc1cc(C)n(CC(=O)NNC(=O)C2CC(=O)N(Cc3ccccc3Cl)C2)n1 (centres undefined)	.	.	26%	.	.	45µM*
CCOC(=O)CNC(=O)CCc1nnc2ccc(N3CCC(C)CC3)nn12	.	.	17%	.	0	15%
Cc1ccc(S(=O)(=O)n2cnc3ccccc32)cc1[N+](=O)[O-]	.	.	-1%	.	2	-7%[2.33 µM]
Cc1ccc(-c2nnc(NC(=O)c3ccc([N+](=O)[O-])o3)o2)c(C)c1	.	.	.	.	.	-41%
CCSc1cnc(-c2ccccc2)n1CC	-8%	0%	15%	-4%	-1	50µM*
CC1CCCCN1C(=O)COC(=O)c1cccc(NS(=O)(=O)c2ccccc2)c1 (centres undefined)	.	.	.	.	.	56µM*
O=C(NCCc1c[nH]c2ccccc12)c1cc([N+](=O)[O-])cc([N+](=O)[O-])c1	.	.	1%	.	1	10µM*
Cc1ccc(NC(=O)CN2CCN(Cc3ccccc3)CC2)cc1	.	.	11%	.	2	-3%
CC(C)(C)C1CCc2onc(C(=O)Nc3sc4c(c3C(N)=O)CCCC4)c2C1 (centres undefined)	?	?	.	-21%	.	3.2µM*
Cc1cccc(-n2cnc3cc(C(=O)NC4CCCCCC4)ccc32)c1	?	?	.	-15%	.	?
COc1ccc(-n2c(SCC(=O)NC3CCCCC3)nc3c([nH]c4ccccc43)c2=O)cc1	6%	-5%	.	-14%	.	13%[59 µM]
COc1ccc(-c2nc3cc(NC(=O)Cc4ccc(Cl)cc4)ccc3o2)cc1OC	-8%	-16%	.	-16%	.	?
CCN1CCN(C(CNS(=O)(=O)c2ccc(Cl)cc2)c2cccnc2)CC1 (centres undefined)	.	.	9%	.	0	79µM*
CCOc1ccc(S(=O)(=O)N/N=C2/CCCC(=O)C2)cc1	5%	-1%	-7%	8%	0	10µM*
CCOc1ccc(OCCNC2CCCC2)cc1	-1%	12%	?	3%	-3	?
CN1C/C(=C\c2ccc(N3CCOCC3)cc2)C(=O)/C(=C/c2ccc(N3CCOCC3)cc2)C1	0.63µM*	20%	-19%	5%	2	?
CN(C(=O)/C=C/c1ccco1)c1ccccc1C(=O)O	?	-15%	50µM*	-8%	1	25µM*
O=C(Nc1sc2c(c1C(=O)O)CCCC2)c1ccc(Cl)cc1	.	.	8%	.	-36*	15%[59 µM]
CCOC(=O)c1sc(NC(=S)NC(=O)c2ccc(OC)cc2)nc1C	.	.	-21%	.	1	-10%
SMILES	Tau ThT inhib	Tau FP inhib	Sfp PPTase inh	Tau fluor counter	Coupling enz	G9a inh
CC(C)NCC(=O)Nc1c2c(nc3ccccc13)CCC2	-9%	-7%	?	-13%	2	18µM*
COc1cc(/C=N/NC(=O)c2ccc(-n3cccc3)cc2)ccc1O	9%	13%	-2%	?	0	79µM*
O=C(Nc1ccc(-c2cn3c(n2)SCC3)cc1)c1ccco1	?	9%	-11%	-3%	4	28µM*
O=C(C1CC(=O)N(C2CCCCC2)C1)N1CCc2ccccc21 (centres undefined)	-16%	4%	?	-15%	-3	-47%
CCOc1ccc(NC(=S)N2c3ccccc3CC2C)cc1 (centres undefined)	-17%	5%	?	-16%	2	-42%
O=CNCCCc1nc2ccccc2n1CCc1ccccc1	.	.	1%	.	0	17%
O=C(CSc1nc(-c2ccc(F)cc2)[nH]c1-c1ccc(F)cc1)Nc1ccc2c(c1)OCO2	?	?	.	?	.	13%[59 µM]
Cc1ccc(C)c(N2CCN(C(=O)c3cc4c(=O)n(Cc5ccco5)ccc4nc3C)CC2)c1	-7%	0%	.	-1%	.	-36%[59 µM]
CCOc1ccccc1NC(=O)COC(=O)c1c[nH]c2ccccc12	.	.	.	.	.	50µM*
CCc1cccc(NC(=O)c2c(C)oc3ncnc(N4CCCCC4)c23)c1	0%	6%	.	2%	.	-23%[59 µM]
CN(C)CCNC=C(C(=O)Nc1ccc(Cl)cc1Cl)C(=O)Nc1ccc(Cl)cc1Cl	3%	10µM*	?	?	6	0%[59 µM]
COc1ccccc1NC(=O)c1cc(=O)c2ccc(C)c(C)c2o1	-10%	-10%	.	-13%	.	6%[59 µM]
Cc1ccc2nc(NC(=S)NC(=O)c3cccs3)sc2c1	?	-6%	13%	-21%	-2	20%
COc1ccc(C(=O)N2c3nc(-c4ccco4)nn3C3(CCCCC3)[C@@H]3CCCC[C@@H]32)cc1OC	-3%	5%	.	-4%	.	-35%[59 µM]
